Potency, outcome and max activation data for seven molecules are collected here from PubChem BioAssay (Tox21).

A short description of assay [1]: qHTS assay for small molecules that induce genotoxicity in human embryonic kidney cells expressing luciferase-tagged ATAD5 (AID 651632). Further: nearly all actives have a fitted effect of over 15% in size. In outline:
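Reporter cells (HEK293T) express luciferase-tagged ATAD5, a protein that accumulates after DNA damage. Treat 16 hr at 37C/5% CO2, add Amplite, wait 30 min at RT, and read luminescence.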
(In general: qHTS replaces the single test concentration by a dilution series.)

A short description of assay [2]: qHTS assay for small molecule agonists of the p53 signaling pathway - cell viability (AID 651633; calls by dose curve;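 further: p53RE-bla HCT reporter cells with a stable beta-lactamase p53 reporter; series mostly up to about 83 µM; nearly all actives have a fitted effect of over 30% in size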). In outline: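 p53RE-bla cells, seeded at 4,000 per well and rested 5 h at 37 C/5% CO2, received compounds in DMSO for 16 h at 37 C. CellTiter-Glo was then added, and luminescence was read after 30 min at room temperature to gauge cytotoxicity.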
A short description of assay [3]: qHTS assay for small molecule disruptors of the mitochondrial membrane potential - cell viability (AID 720634; calls by dose curve;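 further: human HepG2 liver cancer cells; series mostly up to about 83 µM; nearly all actives have a fitted effect of over 20% in size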). In outline: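 Measuring cytotoxicity alongside mitochondrial potential, the screen quantified ATP by luminescence in HepG2 cells after 1 hr compound incubation and a 30 min room-temperature CellTiter-Glo step.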
A short description of assay [4]: qHTS assay to test for compound auto fluorescence at 535 nm (green) in HepG2 cells (AID 720675).
The nature of assay [5]: qHTS assay to test for compound auto fluorescence at 590 nm (red) in HEK293 cells (AID 720679). In outline: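 Using HEK293 cells at 2,000 per well, the screen added 23 nL of each compound after cell attachment and incubated overnight (37C, 5% CO2). The plate reader then captured red-label fluorescence, Ex/Em 540/590nm.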
The nature of assay [6]: qHTS assay to test for compound auto fluorescence at 460 nm (blue) in HEK293 cell free culture (AID 720681). In outline:
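Test compounds were pinned into cell-free culture medium (DMEM with 10% FBS) and fluorescence was read directly at Ex/Em 405/460 nm. Signals were expressed as fluorescence equivalents of triamterene, with DMSO vehicle as control.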

Assay [7] is described as follows: qHTS assay to test for compound auto fluorescence at 535 nm (green) in HEK293 cell free culture (AID 720682). In outline:
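Fluorescein serves as the green reference fluorophore; each compound's intrinsic emission at 535 nm (excitation 485 nm) is reported as an equivalent amount of that dye, measured in serum-containing DMEM without cells.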

Assay [8] in a line: qHTS assay to test for compound auto fluorescence at 590 nm (red) in HepG2 cell free culture (AID 720684). In outline: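 Red fluorescence (540 nm excitation, 590 nm emission) was measured after compound transfer into cell-free MEM supplemented with 10% FBS. Values are equivalencies against Rose Bengal sodium.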
A short description of assay [9]: qHTS assay to test for compound auto fluorescence at 460 nm (blue) in HepG2 cell free culture (AID 720685). In outline:
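Compound (23 nL) or DMSO pinned into cell-free MEM with 10% FBS; blue fluorescence read at 405/460 nm excitation/emission, expressed as auto-fluorescence equivalency to triamterene.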

Assay [10] is described as follows: qHTS assay to test for compound auto fluorescence at 535 nm (green) in HepG2 cell free culture (AID 720686).
The nature of assay [11]: qHTS assay to test for compound auto fluorescence at 460 nm (blue) in HepG2 cells (AID 720687). In outline:
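Cells (2,000/well in MEM with 10% FBS) attached overnight at 37 C, then were exposed to compound or DMSO for 1 hr at 37 C, 5% CO2. Fluorescence read at Ex/Em 405/460 nm, expressed as triamterene-equivalent signal.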

A short description of assay [12]: qHTS assay to identify small molecule antagonists of the androgen receptor (AR) signaling pathway - cell viability counter screen (AID 743033; further: nearly all actives have a fitted effect of over 45% in size).
Assay [13] in a line: qHTS assay to identify small molecule antagonists of the androgen receptor (AR) signaling pathway using the MDA cell line - cell viability counter screen (AID 743041; further: nearly all actives have a fitted effect of over 45% in size). In outline:
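MDA-kb2 AR-luc human breast carcinoma cells (MMTV-luciferase, AR/GR responsive) were treated with compounds plus R1881 agonist for 16 h at 37 °C. Viability was read as CellTiter-Fluor fluorescence in the same wells as the reporter assay.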

A short description of assay [14]: qHTS assay to identify small molecule antagonists of the estrogen receptor alpha (ER-alpha) signaling pathway - cell viability counter screen (AID 743074; calls by dose curve;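 further: HEK293 cells carrying ER-alpha-UAS-bla reporter stimulated with 17beta-estradiol; nearly all actives have a fitted effect of over 45% in size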).
A short description of assay [15]: qHTS assay to identify small molecule antagonists of the estrogen receptor alpha (ER-alpha) signaling pathway using the BG1 cell line - cell viability counter screen (AID 743081).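 Further: compound given together with 17beta-estradiol as the ER stimulus; series mostly up to about 70 µM; nearly all actives have a fitted effect of over 45% in size.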
The next assay concerns the target Aromatase (Homo sapiens) (UniProt P11511). In words: qHTS assay to identify aromatase inhibitors (AID 743083). Further: nearly all actives have a fitted effect of over 55% in size. Further: potency means the concentration at half of the fitted maximal effect.
A short description of assay [16]: qHTS assay to identify aromatase inhibitors - cell viability counter screen (AID 743084).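 Further: cells stimulated with testosterone during compound exposure; nearly all actives have a fitted effect of over 55% in size.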
The target in assay [17] is Aryl hydrocarbon receptor (Homo sapiens) (UniProt P35869). In words: qHTS assay to identify small molecule that activate the aryl hydrocarbon receptor (AhR) signaling pathway (AID 743085). Further: nearly all actives have a fitted effect of over 15% in size. Further: potency means the concentration at half of the fitted maximal effect.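 On activation: HG2L7.5c1 human HepG2 liver cells with stably integrated DRE-driven firefly reporter; series mostly up to about 70 µM.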 In outline: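 Cell line HG2L7.5c1 (human hepatoma, 20× DRE-luc). Plated, 5 h 37C, compound/DMSO added, 24 h 37C. CellTiter-Fluor 30 min 37C → fluorescence; then ONE-Glo 30 min RT → luminescence.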

Assay [18] can be described thus: qHTS assay to identify small molecule phospholipidosis (PLD) inducers (AID 1259344; active means well fitted curve in the direction sought with a large enough effect; an effect the other way counts as inactive or inconclusive). In outline: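 HepG2 cells on collagen I, attached 4 h at 37 C, were co-treated with compound and LipidTOX Red dye for 24 h at 37 C, then fixed with paraformaldehyde plus Hoechst 33342 and imaged by high-content microscopy for phospholipid accumulation.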
In assay [19] the target is Nuclear receptor subfamily 1 group I member 2 (Rattus norvegicus) (UniProt Q9R1A7). Kind of assay: Rat pregnane X receptor (rPXR) activation by small molecules, qHTS assay (AID 1346983). Further: nearly all actives have a fitted effect of over 20% in size. The note with it: rPXR luciferase reporter cells, One-Glo luminescence, 24 h; max activation: active compounds read high. In outline:
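Cell-based rPXR luciferase reporter assay, 2,000 cells per well, rested 5hr at 37 C before compound addition in DMSO, then 24 hr at 37 C. One-Glo reagent was added and luminescence read after 30 min at room temperature.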

Values joined by “and” are separate entries in the source; they are usually repeats but may differ in a detail not shown here. Equal entries are not always repeated. Unmarked numbers belong to inactive results. Results filed as inconclusive are left out. Active and inactive are the calls of the source. Unless noted, the call rests on the fitted dose curve; in most records, active means well fitted curve in the direction sought with a large enough effect in the repeat runs; inconclusive means weak or mixed curves; inactive means no such curve, though single readings can be large; an effect the other way counts as inactive or inconclusive.
On the % scale 0 is the no-effect control and ±100 the full control effect.

Aryl hydrocarbon receptor (Homo sapiens), sequence (P35869 whole entry, looked up): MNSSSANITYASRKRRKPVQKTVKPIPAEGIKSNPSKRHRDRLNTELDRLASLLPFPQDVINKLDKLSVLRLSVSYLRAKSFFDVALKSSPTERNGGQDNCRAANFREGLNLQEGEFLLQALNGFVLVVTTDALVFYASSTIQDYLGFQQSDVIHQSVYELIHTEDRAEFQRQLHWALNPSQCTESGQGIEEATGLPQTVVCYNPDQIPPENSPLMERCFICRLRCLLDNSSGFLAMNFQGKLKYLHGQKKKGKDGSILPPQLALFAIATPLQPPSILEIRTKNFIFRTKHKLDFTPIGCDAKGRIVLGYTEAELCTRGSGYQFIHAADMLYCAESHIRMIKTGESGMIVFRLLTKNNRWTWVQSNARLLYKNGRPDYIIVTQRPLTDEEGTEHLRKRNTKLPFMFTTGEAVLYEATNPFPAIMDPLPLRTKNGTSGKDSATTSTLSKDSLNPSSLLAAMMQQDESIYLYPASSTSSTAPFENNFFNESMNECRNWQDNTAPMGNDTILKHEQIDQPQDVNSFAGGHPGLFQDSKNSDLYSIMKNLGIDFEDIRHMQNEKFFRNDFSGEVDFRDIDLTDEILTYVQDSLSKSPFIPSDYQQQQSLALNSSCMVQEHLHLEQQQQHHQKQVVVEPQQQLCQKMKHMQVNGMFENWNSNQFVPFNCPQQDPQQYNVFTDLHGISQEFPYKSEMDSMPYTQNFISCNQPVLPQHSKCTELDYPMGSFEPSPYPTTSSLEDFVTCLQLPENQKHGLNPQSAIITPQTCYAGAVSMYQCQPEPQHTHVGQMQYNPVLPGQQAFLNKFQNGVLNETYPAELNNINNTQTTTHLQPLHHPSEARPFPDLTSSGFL
Nuclear receptor subfamily 1 group I member 2 (Rattus norvegicus), sequence (Q9R1A7 whole entry, looked up): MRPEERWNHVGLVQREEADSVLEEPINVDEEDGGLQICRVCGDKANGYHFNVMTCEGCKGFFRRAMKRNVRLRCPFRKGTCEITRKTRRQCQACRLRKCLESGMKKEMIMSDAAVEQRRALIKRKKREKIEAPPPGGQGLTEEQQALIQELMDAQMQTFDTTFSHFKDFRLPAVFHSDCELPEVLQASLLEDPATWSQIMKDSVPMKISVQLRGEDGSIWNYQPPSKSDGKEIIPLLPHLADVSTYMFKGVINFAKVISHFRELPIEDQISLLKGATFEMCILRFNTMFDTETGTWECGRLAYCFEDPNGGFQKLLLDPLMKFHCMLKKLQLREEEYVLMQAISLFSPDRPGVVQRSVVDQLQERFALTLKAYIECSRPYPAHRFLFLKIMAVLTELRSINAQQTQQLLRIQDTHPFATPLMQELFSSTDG
Aromatase (Homo sapiens), sequence (P11511 whole entry, looked up): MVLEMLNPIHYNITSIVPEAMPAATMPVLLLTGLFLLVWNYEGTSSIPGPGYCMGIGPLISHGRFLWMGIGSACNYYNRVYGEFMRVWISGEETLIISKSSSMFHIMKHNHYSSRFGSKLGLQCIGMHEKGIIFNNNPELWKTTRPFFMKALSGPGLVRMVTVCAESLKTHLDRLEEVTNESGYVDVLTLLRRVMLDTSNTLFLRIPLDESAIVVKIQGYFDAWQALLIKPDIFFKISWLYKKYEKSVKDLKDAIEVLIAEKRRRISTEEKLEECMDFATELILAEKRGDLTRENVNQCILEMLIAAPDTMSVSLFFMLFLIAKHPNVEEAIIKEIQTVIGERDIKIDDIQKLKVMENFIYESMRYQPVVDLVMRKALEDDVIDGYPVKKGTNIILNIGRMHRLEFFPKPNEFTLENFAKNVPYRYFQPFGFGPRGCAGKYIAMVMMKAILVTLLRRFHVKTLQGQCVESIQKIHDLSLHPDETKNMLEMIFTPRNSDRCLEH

With `C[C@]12CC[C@H]3[C@@H](CCC4=C(O)C(=O)CC[C@@H]43)[C@@H]1CC[C@@H]2OC(=O)CCC1CCCC1`, the Potency result in assay [1], in [2], in assay [3], in assay [4], in assay [6] and in assay [7] was “inactive” throughout. Moreover, the Potency entry in [9], in [10], in [11], in [12], in assay [13] and in assay [14] was “inactive” in each case. Moreover, the Potency result (in [15]; with Aromatase (Homo sapiens); in assay [16]; in [17]; in assay [18]) was “inactive” throughout. For the same molecule, the result in assay [5] and in assay [8] was inactive. The max activation in [19] was -2.22%.
In the case of `CC(C)CCC(=O)O[C@H]1CC[C@H]2[C@@H]3CCC4=CC(=O)CC[C@]4(C)[C@H]3CC[C@]12C`, the Potency entry in [1], in assay [3], in assay [4], in assay [6], in assay [7] and in assay [9] was “inactive” in each case. For the same molecule, the Potency result in [10], in assay [11], in [12], in assay [13], in assay [14] and in assay [15] was “inactive” throughout. For the same molecule, the Potency result (in the assay with Aromatase (Homo sapiens); in assay [16]; in assay [17]; in assay [18]) was “inactive” in each case. For the same molecule, the result in assay [5] and in assay [8] was inactive. The max activation in assay [19] is 2.99%.
Regarding `CNC(C)C(O)c1ccc(O)cc1` (stereo not given), the Potency result in assay [1], in [2], in [3], in assay [4], in assay [6] and in [7] was “inactive” in each case. The Potency result in assay [9], in [10], in assay [11], in assay [12], in assay [13] and in [14] was “inactive” throughout. In addition, the Potency result (in [15]; with Aromatase (Homo sapiens); in [16]; in assay [17]; in [18]) was “inactive” in each case. Also, the result in [5] and in assay [8] was inactive. In [19], the max activation was -2.76% and -1.51%.
For `O=C(C[C@@H]1NCCC[C@H]1O)Cn1cnc2cc(Br)c(Cl)cc2c1=O`, the Potency entry in assay [1], in [2], in assay [3], in assay [4], in assay [6] and in [9] was “inactive” in each case. Moreover, the Potency entry in assay [10], in [11], in assay [12], in assay [13], in assay [14] and in [15] was “inactive” in each case. The Potency result (with Aromatase (Homo sapiens); in assay [16]; in assay [18]) was “inactive” in each case. Also, the molecule was classed as inactive in assay [5] and in assay [8]. Moreover, the max activation in assay [19] is 5.28%.
In the case of `CN(C)[C@H](Cc1ccccc1)c1ccccc1`, the Potency result in assay [1], in assay [3], in assay [4], in [6], in assay [7] and in [9] was “inactive” in each case. The Potency result in [10], in assay [11], in [12], in assay [13], in assay [14] and in assay [15] was “inactive” each time. Also, the Potency result (in the assay with Aromatase (Homo sapiens); in assay [16]; in assay [17]; in assay [18]) was “inactive” each time. Besides, the molecule was called inactive in assay [5] and in [8]. For the same molecule, the max activation in assay [19] was 0.224%.
As to `C[N+]1([O-])[C@@H]2CC(OC(=O)[C@H](CO)c3ccccc3)C[C@H]1[C@@H]1O[C@@H]12` (stereo not given in full), the Potency result in [1], in assay [2], in assay [3], in [4], in assay [6] and in assay [7] was “inactive” in each case. For the same molecule, the Potency entry in assay [9], in assay [10], in assay [11], in assay [12], in assay [13] and in assay [14] was “inactive” each time. For the same molecule, the Potency entry (in [15]; with Aromatase (Homo sapiens); in [16]; in [17]; in [18]) was “inactive” in each case. The molecule was classed as inactive in [5] and in [8]. The max activation in assay [19] was 6.47% and -0.453%.
Turning to `Cc1cccc(C(C)c2cnc[nH]2)c1C` (stereo not given), the Potency result in assay [2], in assay [3], in assay [4], in assay [6], in assay [7] and in assay [9] was “inactive” in each case. Further, the Potency result in assay [10], in assay [11], in [12], in assay [13], in assay [14] and in assay [15] was “inactive” in each case. For the same molecule, the Potency entry in [16] and in assay [18] was “inactive” each time. The molecule was called inactive in assay [5] and in [8]. Besides, the Potency with Aromatase (Homo sapiens) is 29.8 µM (active); in [17] it was 11.9 µM (active). Besides, in [19], the max activation is -0.62%.
